# Results: PubChem BioAssay AID602410 (Johns Hopkins Ion Channel Center, 2012)
# In all, about 340,000 compounds went through this assay and about 2,800 (0.82%) were called active.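 Rule for the calls: active = B-score under library mean minus 4 SD, starting fluorescence ratio at most library mean plus 5 SD; inactive = the rest.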 For the sample, actives were picked, then their nearest neighbours and some compounds at random.
# Target: Potassium channel subfamily K member 3 (Homo sapiens) (UniProt O14649)
# Sequence (O14649 whole entry, looked up): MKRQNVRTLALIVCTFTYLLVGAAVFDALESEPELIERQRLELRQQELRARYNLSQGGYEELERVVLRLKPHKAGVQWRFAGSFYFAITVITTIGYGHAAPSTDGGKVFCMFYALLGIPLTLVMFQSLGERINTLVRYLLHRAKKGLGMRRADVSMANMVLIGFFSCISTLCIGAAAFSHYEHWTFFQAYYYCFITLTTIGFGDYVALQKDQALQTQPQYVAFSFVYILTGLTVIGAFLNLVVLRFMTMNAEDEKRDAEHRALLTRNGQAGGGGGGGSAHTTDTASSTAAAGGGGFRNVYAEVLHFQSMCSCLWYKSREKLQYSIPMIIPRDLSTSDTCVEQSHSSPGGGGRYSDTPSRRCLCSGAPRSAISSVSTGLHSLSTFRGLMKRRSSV
# Assay: human KCNK3 channel inhibitors, primary screen, CHO cells, FluxOR thallium flux, B-score (AID 602410);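 for B-score: more negative B-score means stronger inhibition of thallium flux through KCNK3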
# Settings: FluxOR fluorescence, at 10 µM; hits give low values
row,SMILES,B-score
1,O=C(NCCc1csc(-c2ccccc2)n1)c1ccccc1F,inactive
2,Cc1cc(C)c2cc(CN(Cc3nnnn3Cc3ccc(F)cc3)C3CCCC3)c(=O)[nH]c2c1,inactive
3,N#C/C(=C\c1ccccc1)c1n[nH]c(Cn2cncn2)n1,inactive
4,CN(C(=O)CSc1nnc(-c2ccc(C(C)(C)C)cc2)n1C)C1CCS(=O)(=O)C1 (stereo not given),inactive
5,Cc1ccccc1NC(=O)Nc1ccccc1N1CCCCC1,inactive
6,CCc1ccc(-n2c(=S)sc3c(=O)n(-c4ccccc4OC)c(=S)[nH]c32)cc1,-11 (active)
7,Cc1ccc2nc(N3C(=O)C(O)=C(C(=O)c4ccco4)C3c3cccc(O)c3)sc2c1 (stereo not given),inactive
8,CC(C(=O)c1ccc(-c2ccccc2)cc1)[n+]1cccc(Br)c1 (stereo not given),inactive
9,CC(=O)c1cccc(NC(=O)CN2C(=O)c3cccnc3Oc3ccc(Cl)cc32)c1,inactive
10,O=C(CC1CCCCC1)Nc1c2c(nn1-c1ccc(F)cc1)CS(=O)(=O)C2,inactive
11,O=[N+]([O-])c1cc([N+](=O)[O-])c(Oc2cc(F)cc(F)c2F)cc1NN1CCCCC1,inactive
12,COC(=O)c1nc(NC(=O)c2ccc(C(C)(C)C)cc2)n[nH]1,inactive
13,CCOC(=O)CSc1nc2c(sc(=S)n2CCc2ccccc2)c(=O)n1Cc1ccco1,-9.18 (active)
14,Cc1cc(O)c(NC(=O)c2ccc(C)c([N+](=O)[O-])c2)cc1C,inactive
15,C=C1CCC(N(O)c2cc(C)on2)C(=C)CCC2C1CC2(C)C (stereo not given),inactive
16,COc1ccc([N+](=O)[O-])cc1-c1nc2ccccc2nc1-c1ccccc1,-12 (active)
17,COC(=O)c1ccc(CNC(=O)C2CCC(=O)N(Cc3ccccn3)C2)cc1 (stereo not given),inactive
18,Cc1ccc(CN(CC(=O)NCC2CCCO2)S(=O)(=O)c2ccc(C)cc2)cc1 (stereo not given),inactive
19,C=CCSc1nc(Cc2ccc(Cl)cc2)nc2ccccc12,inactive
20,Cc1ccc(OCC(=O)c2cc(C)n(Cc3ccco3)c2C)c([N+](=O)[O-])n1,inactive
21,CC(C)OCC(O)CN1CCN(C(c2ccccc2)c2ccccc2)CC1 (stereo not given),inactive
22,COc1ccc(CNC(=O)C2CCC(CNc3c(N4CCOCC4)c(=O)c3=O)CC2)cc1 (stereo not given),inactive
23,O=C(CSc1nc2ccccc2c(=O)n1Cc1ccc(F)cc1)NCC1CCCO1 (stereo not given),inactive
24,CONc1nc2nonc2nc1NOC,inactive
25,COc1ccc(CC(=O)N[C@@H](CCSC)c2nc3ccccc3[nH]2)cc1,inactive

row,SMILES,B-score
1,CS/C(=C\C(=O)c1ccco1)Nc1ccccc1Cl,-11.4 (active)
2,CCOc1ccc(C2c3[nH]c4ccccc4c3CCN2Cc2cccn2-c2ncccn2)cc1 (stereo not given),-8.75 (active)
3,Cc1cc(C)nc(-n2nc(C)cc2NC(=O)c2ccc(F)cc2F)n1,inactive
4,O=C1Nc2ccc(Br)cc2/C1=N/N=C/C1=C(N2CCOCC2)C(=C\c2ccccc2)/CC1,inactive
5,CC(Sc1nnc(CNC(=O)c2ccccc2F)n1C)C(=O)Nc1nccs1 (stereo not given),inactive
6,O=c1oc2c(CN3CCCCC3)c(O)ccc2c2c1CCCCC2,inactive
7,O=C1NC(c2ccncc2)Nc2sc3c(c21)CCCC3 (stereo not given),inactive
8,Cc1nc(N2CCOCC2)c2c(C)c(C(=O)Nc3ccc(C(F)(F)F)cc3)sc2n1,-8.85 (active)
9,c1ccc2c(NC3C4CC5CC(C4)CC3C5)nc(N3CCOCC3)nc2c1 (stereo not given),-9.5 (active)
10,Cc1cc2c(=O)n(CC(=O)NCC(=O)Nc3ccc(C(C)C)cc3)cnc2s1,inactive
11,CCCCC(=O)Nc1ccccc1N1CCN(c2ccc(F)cc2)CC1,-9.06 (active)
12,Cc1ccc(CS(=O)(=O)CCC(=O)NC2CC2)cc1,inactive
13,CS(=O)(=O)c1ccc(-c2nnn(CC(=O)Nc3ccc4c(c3)OCCO4)n2)cc1,inactive
14,CC1CCCCC12NC(=O)N(CC(=O)OCc1c(F)cccc1Cl)C2=O (stereo not given),inactive
15,Cc1cccc(N(C(=O)Cn2nnc(-c3ccc(C)o3)n2)C(C(=O)NC2CCCC2)c2ccncc2)c1 (stereo not given),inactive
16,O=C(NCCCO)c1cc2c([nH]c3ccccc32)c(-c2ccc(F)cc2)n1,inactive
17,NS(=O)(=O)c1ccc(N2C(=O)C3C4CC(C(Br)C4Br)C3C2=O)cc1 (stereo not given),inactive
18,CC(C)(C)OC(=O)Nc1ccc([C@@H](NC(=O)OC(C)(C)C)C(=O)OC(C)(C)C)cc1,inactive
19,CN1CCN(C(=O)/C(=C\c2cccs2)NC(=O)c2cccs2)CC1,inactive
20,CCOc1c(Br)cc(/C=C2\C(=O)N(CCC#N)N=C2C)cc1OC,inactive
21,COC(=O)CN1C(=O)[C@H]2[C@@H](/C=C/c3ccccc3)N3C(=O)CN(CC4CC4)C(=O)[C@@]3(Cc3ccccc3)[C@H]2C1=O,inactive
22,Cc1cccc(N(Cc2ccccc2)C(=O)c2ccccc2F)c1,-9.35 (active)
23,Cc1cc(C)cc(NC(=O)C2CCCN(S(=O)(=O)c3ccc4[nH]c(=O)ccc4c3)C2)c1 (stereo not given),inactive
24,CC(=O)c1c(C)c[nH]c1C,inactive
25,Cn1cc(Cl)c(C(=O)NNC(=S)Nc2cccc(Cl)c2)n1,inactive

row,SMILES,B-score
1,FC(F)(F)c1cccc(-c2cc3ccccc3nc2N2CCCC2)c1,-9.37 (active)
2,CCN(CC(=O)Nc1cc(Cl)ccc1C)C(=O)Cn1c(=O)cnc2ccccc21,inactive
3,COc1cc(C(c2c(NC(=O)c3ccco3)sc(C)c2C)N2CCOCC2)cc(OC)c1OC (stereo not given),inactive
4,O=C(OCCOCn1cc(Br)c(=O)[nH]c1=O)c1ccccc1,inactive
5,CC(C)CCNC(=O)C(C)N(C(=O)Cn1nnc(-c2ccc(F)cc2)n1)C1CCCC1 (stereo not given),-9.19 (active)
6,CC(NCc1cccs1)C(=O)Nc1cc(Cl)cc(Cl)c1 (stereo not given),-9.85 (active)
7,COc1ccc(NC(=O)c2cc3nc(-c4ccccc4)cc(C)n3n2)cc1OC,inactive
8,Cc1c(NC(=O)CCC2CCCCC2)cc(C(=O)N2CCOCC2)cc1[N+](=O)[O-],inactive
9,O=C(N/N=C/c1sc(N2CCCCC2)nc1-c1cccs1)c1cccnc1,-10.7 (active)
10,COc1ccc(C(C)=O)cc1CN1C(=O)NC2(CCCCC2C)C1=O (stereo not given),inactive
11,Cc1ccc(S(=O)(=O)N2CCN(CC(=O)N/N=C/c3ccc(Br)s3)CC2)cc1,inactive
12,CC1(c2ccccc2)NC(=O)N(CC(=O)Nc2cc(Cl)ccc2N2CCOCC2)C1=O (stereo not given),inactive
13,CCN1CCN(C(=O)N[C@@H](C(=O)N[C@@H]2C(=O)N3C(C(=O)O)=C(CSc4nnnn4C)CS[C@H]23)c2ccc(O)cc2)C(=O)C1=O,inactive
14,CC(C)c1ccc(OCC(O)Cn2cnc3ccccc32)cc1 (stereo not given),inactive
15,Cc1ccc(C(CNC(=O)Nc2ccccc2)N2CCN(C)CC2)cc1 (stereo not given),inactive
16,COc1ccccc1C(=O)NCC(=O)NCCSc1ccc(Br)cc1,inactive
17,CC(Oc1cccc(NC(=O)c2cccs2)c1)C(=O)c1ccccc1 (stereo not given),-11.3 (active)
18,O=C(c1cccc(S(=O)(=O)Nc2ccccc2Cl)c1)N1CCN(C(=O)c2ccco2)CC1,inactive
19,O=C1c2ccccc2C(O)N1Cc1ccccc1Cl (stereo not given),inactive
20,CCOc1ccc(Br)cc1S(=O)(=O)Nc1ccc(C(=O)OC(C)C(=O)N(C)c2ccccc2)cc1 (stereo not given),inactive
21,COc1ccc(Cl)cc1NC(=O)NC(C)C(C)(C)C (stereo not given),inactive
22,C=CCOc1cccc(C2C(C(=O)c3ccc(C)o3)=C(O)C(=O)N2c2nnc(C)s2)c1 (stereo not given),inactive
23,Cc1cccc(C)c1N1CCN(S(=O)(=O)N2CCOCC2)CC1,inactive
24,O=[N+]([O-])c1ccc(N/N=C2/CCCCC2c2ccccn2)c([N+](=O)[O-])c1 (stereo not given),inactive
25,COC(=O)COc1ccc2c(c1C)O/C(=C\c1ccco1)C2=O,inactive

row,SMILES,B-score
1,COc1ccc(-c2cc(C(=O)N3CCN(Cc4ccc5c(c4)OCO5)CC3)on2)cc1OC,inactive
2,CC(=O)N(C1=C(Cl)C(=O)c2ccccc2C1=O)c1ccc(C(=O)O)cc1,-11 (active)
3,CCc1ccc(C(=O)CSc2nnc(C)c(=O)[nH]2)cc1,inactive
4,O=C(c1ccc(F)cc1)C1CCN(Cc2cn[nH]c2-c2ccccc2)CC1,inactive
5,CCCCNC(=O)C1(O)c2ccccc2NC(=O)N1c1ccc(Cl)cc1 (stereo not given),inactive
6,CC(=O)c1c(C)[nH]c(C(=O)Nc2cc(S(=O)(=O)N(C)C)ccc2C)c1C,inactive
7,Cc1cc(C)c(C)c(S(=O)(=O)N[C@@H](C)C(=O)OC(C)C(=O)NC(N)=O)c1C (stereo not given in full),inactive
8,O=C(NNC1=C(C(=O)C(F)(F)F)CCC1)c1ccncc1,inactive
9,CCCCc1ccc(NC(=O)NCc2cccnc2)cc1,inactive
10,CCOc1ccc(CN(Cc2ccco2)S(=O)(=O)c2ccc(-n3cnnn3)c(OC)c2)cc1,inactive
11,Cc1ccc(NC(=S)N2CCCC(c3ccccc3)=N2)cc1,-8.89 (active)
12,CC(C)OCCCNC(=O)c1ccc(C2SCC(=O)N2Cc2ccco2)cc1 (stereo not given),inactive
13,Cc1cccc(NC(=O)c2sc3nc4c(c(-c5ccco5)c3c2N)CCC4)c1,-11.4 (active)
14,Cc1cc(F)ccc1S(=O)(=O)Nc1ccc(C(=O)N(C)Cc2ccco2)cc1,inactive
15,COC(=O)c1ccc(CN2C(=O)NC(c3ccccc3)(c3ccccc3)C2=O)o1,inactive
16,Nc1nnc(SCC(=O)NCC(=O)Nc2ccc(F)c(F)c2F)s1,inactive
17,COc1ccc2c3c(c(=O)oc2c1OCC(=O)C(C)(C)C)CCCC3,inactive
18,CC1(C)CC(N2CCN(C(c3ccccc3)c3ccccc3)CC2)=CC(=[N+]2CCCCC2)C1,-8.86 (active)
19,COc1cc(/C=C(\C#N)c2nc3ccccc3[nH]2)ccc1O,-8.85 (active)
20,O=C(CCn1nnc2ccccc21)OCC(=O)c1ccc([N+](=O)[O-])cc1,inactive
21,c1ccc(C2c3[nH]c4ccccc4c3CCN2Cc2cccn2-c2cccnc2)nc1 (stereo not given),inactive
22,Cc1cc(OC(=O)c2c(Cl)cccc2Cl)nc(C)n1,inactive
23,O=C(Cn1cc(C(=O)c2cccs2)c2ccccc21)NCc1cccs1,-13.4 (active)
24,COc1cc(NC(=O)c2cccs2)ccc1NC(=O)c1ccccc1Cl,inactive
25,O=C(N/N=C/c1cccc(OCc2ccccc2)c1)c1ccc(Br)o1,-9.25 (active)
